Compound activity (PubChem BioAssay)
The list is not random: actives were taken first. Their share in the collection is about 4.2%.
hgDAF12 agonist: hgDAF-12 agonism, primary luciferase screen | HEK293 GAL4-hgDAF12 UAS-luciferase reporter, agonist luminescence; normalized to butyrate control | activation, % at 6.8 µM | hit rate 1.8% among 370,000 | AID 687014;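 active = activation above a cutoff set at the mean of all screened compounds plus 3 SD, cut at about 10% in these data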;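 note: 0% = DMSO wells and 100% = sodium butyrate wells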
hcDAF-12 act: activates DAF-12 receptor from parasite H. contortus; HEK293 hcDAF-12 lit1-tk-luc reporter, luminescence; 0% DMSO, 100% Δ7-dafachronic acid; activation, % at 6.8 µM; hit rate 1.4% among 370,000;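 active = activation above the mean of all tested compounds plus 3 SD, cut at about 5.5% in these data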;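 note: 100% = response to 3 µM Δ7-dafachronic acid high control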
SMARCA2 activ: SMARCA2 function activation, primary screen | MG213 cells, MMTV-luciferase reporter, dexamethasone, overnight | activation, % at 9.1 µM | hit rate 1% among 370,000; in the data active = activation above about 7.8%;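 note: 0% = vehicle wells and 100% = reference activator wells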
ssDAF12 agonist: activators of S. stercoralis DAF-12 nuclear receptor; hit rate 1% among 370,000; activation, % at 6.8 µM; HEK293 ssDAF-12/GRIP1 lit1-tk-luc reporter, luminescence; % of 3 µM dafachronic acid response;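 active = activation above the mean over all tested compounds plus 3 SD, cut at about 0.9% in these data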;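 note: 0% = DMSO-only wells and 100% = 3 µM delta7-dafachronic acid wells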
DAX1 StAR inh: inhibitors of DAX1 repression of SF-1 activated StAR promoter; HEK293T StAR-luciferase reporter, SF-1/DAX-1 repression relief; inhibition, % at 6.8 µM; hit rate 1.1% among 370,000;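 active = inhibition above the mean over all tested compounds plus 3 SD, cut at about 3.6% in these data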;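 note: 0% = DAX-1 cells with DMSO and 100% = cells lacking DAX-1 with DMSO; higher inhibition means more luminescence from relief of DAX-1 repression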
Numbers without * were called inactive.

Results for COC(=O)[C@]12C[C@H](CC(=O)N3CCC(c4ccccc4)CC3)C(=O)N(Cc3cccc4ccccc34)C1=C[C@H](C1CCCC1)O[C@@H]2C ?
hgDAF12 agonist: 4; hcDAF-12 act: 1; SMARCA2 activ: -4; ssDAF12 agonist: -1; DAX1 StAR inh: -1

What do the screens show for `COC(=O)c1cc(C2(c3c[nH]c4ccccc34)CCN(C(=O)OC(C)(C)C)CC2)n2ccccc12`?
hgDAF12 agonist: 2; hcDAF-12 act: 1; SMARCA2 activ: 1; ssDAF12 agonist: -1; DAX1 StAR inh: -1

What do the screens show for `Cc1ccnc(SCc2nc3ccccc3s2)n1`?
hgDAF12 agonist: 9; hcDAF-12 act: 5.8*; SMARCA2 activ: 5; ssDAF12 agonist: 0; DAX1 StAR inh: 2

How did O=C(Nc1cccnc1)c1noc2c1CCCC2 do in these assays?
hgDAF12 agonist: 6; hcDAF-12 act: 2; SMARCA2 activ: 6; ssDAF12 agonist: -1; DAX1 StAR inh: 2

Results for CCCNC(=O)C1CC(=O)N(c2ccc(OCc3ccc(F)cc3)cc2)C1 (stereo not drawn) ?
hgDAF12 agonist: 13*; hcDAF-12 act: 5.9*; SMARCA2 activ: 5; ssDAF12 agonist: 0; DAX1 StAR inh: 3

How did CN(C)C(=O)c1c(NC(=O)c2ccco2)sc2c1CCCCC2 do in these assays?
hgDAF12 agonist: 1; hcDAF-12 act: -2; SMARCA2 activ: 0; ssDAF12 agonist: -1; DAX1 StAR inh: 0

How did Cc1ccc(NC(=O)CNC(=O)Cc2cccc3ccccc23)nc1 do in these assays?
hgDAF12 agonist: 2; hcDAF-12 act: 3; SMARCA2 activ: 0; ssDAF12 agonist: -1; DAX1 StAR inh: 0

Results for COC(=O)Nc1ccc(C)c(NC(=O)OC)c1 ?
hgDAF12 agonist: 0; hcDAF-12 act: 6.4*; SMARCA2 activ: 2; ssDAF12 agonist: -1; DAX1 StAR inh: 0

Results for Cn1cccc1C(=O)NCCc1ccccc1 ?
hgDAF12 agonist: 13*; hcDAF-12 act: 4; SMARCA2 activ: 6; ssDAF12 agonist: 0; DAX1 StAR inh: 2

How did COc1ccc(N2CCN(CCNS(=O)(=O)c3ccc(Br)s3)CC2)cc1 do in these assays?
hgDAF12 agonist: 3; hcDAF-12 act: -2; SMARCA2 activ: -2; ssDAF12 agonist: -2; DAX1 StAR inh: -2

What do the screens show for `CNS(=O)(=O)c1ccc(NC(=O)c2csc(C)c2)cc1`?
hgDAF12 agonist: 0; hcDAF-12 act: -2; SMARCA2 activ: -2; ssDAF12 agonist: 0; DAX1 StAR inh: -1

Results for Cc1ccc(OCCn2nnc3ccccc32)cc1C ?
hgDAF12 agonist: 13*; hcDAF-12 act: 3; SMARCA2 activ: 4; ssDAF12 agonist: -1; DAX1 StAR inh: 1

Results for COc1ccc(-c2nnc(SCC(=O)NC3CC3)o2)c(OC)c1 ?
hgDAF12 agonist: 2; hcDAF-12 act: 1; SMARCA2 activ: 0; ssDAF12 agonist: -1; DAX1 StAR inh: 4.3*

Results for O=C(N/N=C\c1cc2c(cc1Cl)OCO2)c1cccs1 ?
hgDAF12 agonist: 13*; hcDAF-12 act: 4; SMARCA2 activ: 2; ssDAF12 agonist: 0; DAX1 StAR inh: 3

What do the screens show for `Cc1ccc(S(=O)(=O)N2[C@@H](Cc3ccccc3)CO[C@H]2CC(=O)c2cccs2)cc1`?
hgDAF12 agonist: 0; hcDAF-12 act: -1; SMARCA2 activ: 0; ssDAF12 agonist: 0; DAX1 StAR inh: 4.0*

How did CC(/C=C/c1ccccc1F)=N\NC(=O)c1cccc(F)c1 do in these assays?
hgDAF12 agonist: 12*; hcDAF-12 act: 0; SMARCA2 activ: 4; ssDAF12 agonist: -1; DAX1 StAR inh: 3

What do the screens show for `Cc1ccc(NC(=O)NCc2ccco2)cc1[N+](=O)[O-]`?
hgDAF12 agonist: 5; hcDAF-12 act: -2; SMARCA2 activ: 3; ssDAF12 agonist: -2; DAX1 StAR inh: 0

What do the screens show for `O=c1[nH]c2ccccc2nc1/C=C(\O)C1CC1`?
hgDAF12 agonist: 1; hcDAF-12 act: -2; SMARCA2 activ: 5; ssDAF12 agonist: -1; DAX1 StAR inh: -1

What do the screens show for `Cc1cc(Nc2cnc3ccccc3n2)n(-c2ccccc2)n1`?
hgDAF12 agonist: 0; hcDAF-12 act: 4; SMARCA2 activ: -3; ssDAF12 agonist: 1.9*; DAX1 StAR inh: -1

How did CCn1c2ccccc2c2cc(C=NNC(=O)c3ccoc3C)ccc21 do in these assays?
hgDAF12 agonist: 11*; hcDAF-12 act: -1; SMARCA2 activ: 0; ssDAF12 agonist: -1; DAX1 StAR inh: -2

What do the screens show for `Cc1cc(OCC(=O)OC(C)C(=O)NC2CC2)c(C(C)C)cc1Cl` (stereo not drawn)?
hgDAF12 agonist: -1; hcDAF-12 act: 0; SMARCA2 activ: -2; ssDAF12 agonist: -1; DAX1 StAR inh: 0

How did COc1ccc(-c2cc(C(=O)O)c3ccccc3n2)c(OC)c1 do in these assays?
hgDAF12 agonist: -1; hcDAF-12 act: 0; SMARCA2 activ: 0; ssDAF12 agonist: -1; DAX1 StAR inh: 1

How did CCc1nc2ccc(C(=O)Nc3cccc(OC)c3)cn2c1N(C)CCCc1ccccc1 do in these assays?
hgDAF12 agonist: 1; hcDAF-12 act: -2; SMARCA2 activ: 1; ssDAF12 agonist: -1; DAX1 StAR inh: 0

Results for COc1cccc(-c2nnc(SCC(=O)Nc3cccc4ccccc34)n2Cc2ccco2)c1 ?
hgDAF12 agonist: -2; hcDAF-12 act: -3; SMARCA2 activ: -4; ssDAF12 agonist: -2; DAX1 StAR inh: -2

Results for O=C(Cc1cn2ccsc2n1)NCc1ccccc1 ?
hgDAF12 agonist: 3; hcDAF-12 act: 6.0*; SMARCA2 activ: 0; ssDAF12 agonist: 0; DAX1 StAR inh: 0

How did C[C@H](O)[C@@H]1CN2CCc3c([nH]c4cccc(-c5ccccc5)c34)[C@@H]2C[C@@H]1N(C)C(=O)c1ccco1 do in these assays?
hgDAF12 agonist: 3; hcDAF-12 act: -1; SMARCA2 activ: -4; ssDAF12 agonist: -1; DAX1 StAR inh: 0

How did Nn1nnc2ccccc21 do in these assays?
hgDAF12 agonist: 8; hcDAF-12 act: 1; SMARCA2 activ: -2; ssDAF12 agonist: -1; DAX1 StAR inh: 1

Results for O=C(C[C@H]1C[C@H](C(=O)N2CCOCC2)[C@@]2(CCC3CCCC3)c3[nH]c4cc(-c5ccco5)ccc4c3CCN2C1=O)NCCN1CCOCC1 ?
hgDAF12 agonist: -6; hcDAF-12 act: -2; SMARCA2 activ: -7; ssDAF12 agonist: -1; DAX1 StAR inh: 3.7*

What do the screens show for `CCOC(=O)c1c(C)[nH]c(C(=O)OCC(=O)N(C)CC(=O)Nc2ccccc2Cl)c1C`?
hgDAF12 agonist: 2; hcDAF-12 act: 3; SMARCA2 activ: 2; ssDAF12 agonist: 1.0*; DAX1 StAR inh: -3

What do the screens show for `CC(COc1cccc([N+](=O)[O-])c1)CN1CCC(C(O)(c2ccccc2)c2ccccc2)CC1` (stereo not drawn)?
hgDAF12 agonist: 2; hcDAF-12 act: 2; SMARCA2 activ: -4; ssDAF12 agonist: -2; DAX1 StAR inh: -1
